Source: PubChem BioAssay AID623865 (Southern Research Specialized Biocontainment Screening …, 2012)
The source made the active and inactive calls. The rule behind the calls is not given here.

test: West Nile virus CPE inhibitors, flavivirus guanylyltransferase probe project, cell-based, secondary screen (AID 623865); conditions: West Nile virus CPE inhibition assay; series mostly up to 50 µM

outcome, inactive:
O=[N+]([O-])c1cccc(S(=O)(=O)Nc2cc(SCc3ccccc3)c(O)c3ccccc23)c1
Cc1cc(F)ccc1S(=O)(=O)Nc1cc(SCC(=O)O)c(O)c2ccccc12
Cn1c(=O)c2[nH]c(-c3ccccc3)c(O)c2n(C)c1=O
O=S(=O)(Nc1cc(Sc2ncn[nH]2)c(O)c2ccccc12)c1ccc(F)cc1
O=S(=O)(Nc1cc(Sc2ccccc2)c(O)c2ccccc12)c1ccc(F)cc1
O=C(O)CSc1cc(NS(=O)(=O)c2ccc(Br)cc2)c2ccccc2c1O
O=C(O)CSc1cc(NS(=O)(=O)c2cccc3cccnc23)c2ccccc2c1O
O=C(O)CSc1cc(NS(=O)(=O)c2cccc([N+](=O)[O-])c2)c2ccccc2c1O
O=S(=O)(Nc1cc(SCc2ccccc2)c(O)c2ccccc12)c1ccc(Cl)cc1
COc1ccc(OC)c(S(=O)(=O)Nc2cc(SCC(=O)O)c(O)c3ccccc23)c1
Cc1ccc(S(=O)(=O)Nc2cc(Sc3nc(C)cc(C)n3)c(O)c3ccccc23)cc1
O=C(O)CSc1cc(NS(=O)(=O)c2ccc(Cl)cc2)c2ccccc2c1O
Cn1c(=O)c2[nH]c(-c3ccc(Cl)cc3)c(O)c2n(C)c1=O
O=[N+]([O-])c1cccc(S(=O)(=O)Nc2cc(Sc3nc4ccccc4s3)c(O)c3ccccc23)c1
Cc1ccc(S(=O)(=O)Nc2cc(SCC(=O)O)c(O)c3ccccc23)cc1
O=S(=O)(Nc1cc(Cl)c(O)c2ccccc12)c1ccc(F)cc1
O=C(O)CSc1cc(NS(=O)(=O)c2ccc(F)cc2)c2ccccc2c1O
Cc1cc(C)c(S(=O)(=O)Nc2cc(SCC(=O)O)c(O)c3ccccc23)c(C)c1
